# PubChem BioAssay (Tox21)
# A number with no mark means an inactive call. Inconclusive results are not listed. Where a call stands in place of a potency, no number is given. The source made the active and inactive calls. Unless noted, calls follow the shape of the dose curve; as a rule, active = well fitted curve in the direction sought with a large enough effect in the repeat runs; inconclusive = weak or mixed curves; inactive = no such curve, though single readings can be large; an effect the other way counts as inactive or inconclusive.
# Legend:
# [1] = qHTS assay to identify small molecule antagonists of the estrogen receptor alpha (ER-alpha) signaling pathway using the BG1 cell line in the presence of 0.1 nM 17-beta-estradiol - cell viability counter screen (AID 1259241); also: nearly all actives have a fitted effect of over 40% in size; also: potency is read from the fitted curve at half-maximal effect
# Summary of the method: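 Estradiol-stimulated (0.1 nM) VM7Luc4E2 cells exposed to compounds 22 hr; viability measured by fluorescence of cleaved CellTiter-Fluor substrate after 30 min.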
# [2] = qHTS assay to identify small molecule antagonists of the androgen receptor (AR) signaling pathway using the MDA cell line in the presence of 0.5 nM R1881 - cell viability counter screen (AID 1259242); also: nearly all actives have a fitted effect of over 45% in size
# Summary of the method: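 Live-cell protease activity was measured by CellTiter-Fluor fluorescence after 30 min. Before that, MDA-kb2 MMTV-luciferase cells had 16 hr at 37C without CO2, exposed to test compounds and 0.5 nM R1881 final.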
# [3] = molecular target: Estrogen receptor (Homo sapiens) (UniProt P03372); test: qHTS assay to identify small molecule antagonists of the estrogen receptor alpha (ER-alpha) signaling pathway using the BG1 cell line in the presence of 0.1 nM 17-beta-estradiol (AID 1259244); also: nearly all actives have a fitted effect of over 50% in size
# Chain of Estrogen receptor (Homo sapiens) (P03372 whole entry, looked up): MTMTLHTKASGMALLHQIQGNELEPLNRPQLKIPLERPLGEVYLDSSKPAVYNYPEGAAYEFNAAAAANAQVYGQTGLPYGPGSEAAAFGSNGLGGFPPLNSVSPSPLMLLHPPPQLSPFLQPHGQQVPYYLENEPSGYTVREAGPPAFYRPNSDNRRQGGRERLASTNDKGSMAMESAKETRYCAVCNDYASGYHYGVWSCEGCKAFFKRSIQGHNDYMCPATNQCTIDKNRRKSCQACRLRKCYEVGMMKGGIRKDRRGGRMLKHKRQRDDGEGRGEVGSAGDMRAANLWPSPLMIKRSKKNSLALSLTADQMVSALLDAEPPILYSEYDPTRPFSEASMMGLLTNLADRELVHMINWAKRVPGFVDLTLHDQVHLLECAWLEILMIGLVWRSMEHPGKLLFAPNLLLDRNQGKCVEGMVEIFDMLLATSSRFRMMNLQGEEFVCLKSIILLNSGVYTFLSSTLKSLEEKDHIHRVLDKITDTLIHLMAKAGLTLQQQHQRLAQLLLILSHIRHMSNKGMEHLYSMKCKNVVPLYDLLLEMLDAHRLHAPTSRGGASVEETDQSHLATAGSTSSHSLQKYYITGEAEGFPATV
# Summary of the method: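 Luciferase luminescence (ONE-Glo, 30 min at room temperature) was read after 22 hr at 37C exposure to compounds plus 17beta-estradiol at 0.1 nM final. Cells were VM7Luc4E2 with endogenous ER-alpha and an ERE-driven luciferase, pre-cultured 5 days in hormone-depleted medium.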
# [4] = qHTS assay to identify small molecule HDAC inhibitors (AID 1259364); also: top concentration of the series differs between compounds; nearly all actives have a fitted effect of over 45% in size
# Summary of the method: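 Luminescence read after 30 min room-temperature HDAC-Glo incubation measures cellular class I/II HDAC activity. Compounds were applied for 2 hr at 37 C to HCT-116 wild-type cells seeded the day before.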
# [5] = qHTS assay to identify small molecule antagonists of the sonic hedgehog signaling (Shh) pathway - cell viability counter screen (AID 1259367); also: nearly all actives have a fitted effect of over 55% in size; also: potency is read from the fitted curve at half-maximal effect
# Summary of the method: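 CellTiter-Fluor signal in conditioned medium-stimulated 3T3 Gli1-Luc cells, 23 hr compound exposure, 37C.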
# [6] = qHTS assay to identify small molecule agonists of the sonic hedgehog signaling (Shh) pathway (AID 1259368; calls by dose curve;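 also: NIH/3T3-derived 3T3Gli1-Luc cells carrying a stable Gli1-driven firefly luciferase reporter; series mostly up to about 92 µM; nearly all actives have a fitted effect of over 15% in size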)
# Summary of the method: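 Luminescence was read after 30 min at room temperature with luciferase reagent. Before that, 3T3Gli1-Luc cells (NIH/3T3 clone, stable Gli1-Luc reporter; 2,000/well) were exposed to compounds for 24 hr at 37C, 5% CO2, compounds being added 4 hr post-plating.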
# [7] = qHTS assay to identify small molecule antagonists of the sonic hedgehog signaling (Shh) pathway (AID 1259369; calls by dose curve; also: nearly all actives have a fitted effect of over 45% in size; also: potency is read from the fitted curve at half-maximal effect)
# Summary of the method: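 Antagonist mode: compound added to 3T3 Gli1-Luc cells followed by conditioned-medium stimulation, 24 h at 37 C, 5% CO2. Inhibition taken as loss of Gli1-driven luciferase luminescence.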
# [8] = molecular target: Estrogen receptor beta (Homo sapiens) (UniProt Q92731); test: qHTS assay to identify small molecule agonists of the estrogen receptor beta (ER-beta) signaling pathway (AID 1259377; active = well fitted activation curve with a large enough effect in the signal ratio in the repeat runs, not every such curve was filed as active; the % refers to the signal ratio)
# Chain of Estrogen receptor beta (Homo sapiens) (Q92731 whole entry, looked up): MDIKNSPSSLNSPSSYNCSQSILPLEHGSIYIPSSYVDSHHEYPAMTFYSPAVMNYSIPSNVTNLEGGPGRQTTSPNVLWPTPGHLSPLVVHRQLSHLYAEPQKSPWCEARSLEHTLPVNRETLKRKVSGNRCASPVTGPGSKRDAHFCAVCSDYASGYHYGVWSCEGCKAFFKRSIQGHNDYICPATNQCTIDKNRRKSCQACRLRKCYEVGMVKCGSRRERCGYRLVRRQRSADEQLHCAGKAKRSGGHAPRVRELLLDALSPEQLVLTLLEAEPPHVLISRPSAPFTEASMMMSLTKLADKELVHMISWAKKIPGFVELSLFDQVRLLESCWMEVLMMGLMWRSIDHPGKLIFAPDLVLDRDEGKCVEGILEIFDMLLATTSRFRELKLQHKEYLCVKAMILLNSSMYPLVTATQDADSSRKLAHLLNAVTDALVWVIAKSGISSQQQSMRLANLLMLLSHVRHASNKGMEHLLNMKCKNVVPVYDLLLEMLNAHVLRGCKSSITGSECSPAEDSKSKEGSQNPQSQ
# Summary of the method: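 Read-out: beta-lactamase FRET fluorescence. Cell line: ER-beta-UAS-bla HEK293T in 2% charcoal-stripped FBS. Exposure: 16 hr at 37C. Substrate step: 2 h at room temperature.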
# [9] = qHTS assay to identify small molecule agonists of the androgen receptor (AR) signaling pathway in the presence of an antagonist - cell viability counter screen (AID 1259379);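 also: MDA-kb2 human breast cancer cells carrying an MMTV luciferase reporter; series mostly up to about 92 µM; nearly all actives have a fitted effect of over 25% in size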
# Summary of the method: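 Cytotoxicity counter-screen run in the same wells as the nilutamide-challenged (3.0 µM final) AR agonist assay in MDA-kb2 cells. Compounds tested at 15 concentrations for 16 h, 37 °C without CO2; CellTiter-Fluor fluorescence read.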
# [10] = qHTS assay to identify small molecule agonists of the estrogen receptor beta (ER-beta) signaling pathway - cell viability counter screen (AID 1259380); also: nearly all actives have a fitted effect of over 30% in size
# Summary of the method: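 Cell viability counter screen: CellTiter-Glo luminescence (30 min, room temperature) measured in the same wells as the beta-lactamase readout, after 16 hr compound exposure at 37C of ER-beta-bla HEK293T cells in 2% charcoal-stripped FBS medium.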
# [11] = qHTS assay to identify small molecule antagonists of the estrogen receptor beta (ER-beta) signaling pathway - cell viability counter screen (AID 1259382);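 also: HEK293T cells carrying ER-beta-UAS-bla reporter stimulated with estradiol; series mostly up to about 92 µM; nearly all actives have a fitted effect of over 55% in size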
# Summary of the method: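 Cytotoxicity was measured in the same wells by CellTiter-Glo luminescence after 30 min at room temperature. Cells were ER-beta-bla HEK293T in charcoal-stripped serum, given compound together with 1 nM E2 and incubated 16 h at 37C.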
# [12] = molecular target: Estrogen receptor (Homo sapiens) (UniProt P03372); test: qHTS assay to identify small molecule agonists of the estrogen receptor alpha (ER-alpha) signaling pathway in the presence of an antagonist (AID 1259383; calls by dose curve; also: top concentration of the series differs between compounds; nearly all actives have a fitted effect of over 15% in size)
# Summary of the method: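 Agonist-mode confirmation run in the presence of 10.0nM (final) ICI-182,780 antagonist. The reporter was ERE-driven luciferase in VM7Luc4E2 cells, grown in charcoal-stripped serum. Cells were exposed to 15-concentration compound series for 22hr, then ONE-Glo luminescence was read.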
# [13] = qHTS assay to identify small molecule agonists or antagonists of the thyroid stimulating hormone receptor (TSHR) signaling pathway - wild type cell line counter screen (AID 1259384; calls by dose curve)
# Summary of the method: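 Counter screen in untransfected Hek293: compounds (15-point titration, triplicate) plus phosphodiesterase inhibitor Ro20-1724 added after 18 h plating; 30 min RT. Intracellular cAMP via competitive d2/cryptate immunoassay, 1 h incubation.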
# [14] = molecular target: Thyrotropin receptor (Homo sapiens) (UniProt P16473); test: qHTS assay to identify small molecule antagonists of the thyroid stimulating hormone receptor (TSHR) signaling pathway (AID 1259385; calls by dose curve; also: nearly all actives have a fitted effect of over 20% in size)
# Chain of Thyrotropin receptor (Homo sapiens) (P16473 whole entry, looked up): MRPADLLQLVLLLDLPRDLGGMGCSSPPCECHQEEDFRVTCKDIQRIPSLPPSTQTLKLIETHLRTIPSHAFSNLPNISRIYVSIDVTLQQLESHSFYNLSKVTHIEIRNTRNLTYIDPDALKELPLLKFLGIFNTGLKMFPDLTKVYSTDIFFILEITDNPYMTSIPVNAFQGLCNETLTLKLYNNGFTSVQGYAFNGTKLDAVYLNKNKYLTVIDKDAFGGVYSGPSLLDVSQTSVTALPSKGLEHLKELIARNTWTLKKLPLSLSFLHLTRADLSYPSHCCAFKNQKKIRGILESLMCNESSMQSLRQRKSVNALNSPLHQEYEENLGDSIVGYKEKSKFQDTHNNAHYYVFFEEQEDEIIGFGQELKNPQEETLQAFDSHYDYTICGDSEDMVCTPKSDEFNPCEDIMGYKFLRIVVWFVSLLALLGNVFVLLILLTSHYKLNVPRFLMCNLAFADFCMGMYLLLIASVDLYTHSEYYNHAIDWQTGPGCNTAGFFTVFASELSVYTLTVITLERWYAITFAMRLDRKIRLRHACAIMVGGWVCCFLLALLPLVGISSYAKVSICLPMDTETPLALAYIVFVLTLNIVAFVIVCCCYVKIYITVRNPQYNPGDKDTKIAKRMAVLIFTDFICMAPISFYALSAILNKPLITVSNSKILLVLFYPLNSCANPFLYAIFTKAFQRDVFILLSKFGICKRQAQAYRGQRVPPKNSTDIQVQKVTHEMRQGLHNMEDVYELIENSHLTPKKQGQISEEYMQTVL
# Summary of the method: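 Antagonist mode: compound-treated TSHR-expressing HEK293 cells were stimulated with 1.5 ng/mL TSH (final) in presence of Ro20-1724 for 30 min at RT. HTRF cAMP detection after 1 h; each compound tested at 15 concentrations, triplicate.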
# [15] = qHTS assay to identify small molecule phospholipidosis (PLD) inducers (AID 1259344; active = well fitted curve in the direction sought with a large enough effect; an effect the other way counts as inactive or inconclusive)
# Summary of the method: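 Accumulated phospholipid, stained red by LipidTOX during 24 h compound treatment of HepG2 cells at 37 C, is quantified from images as pit number and intensity, normalised per cell using Hoechst-stained nuclei.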
# [16] = qHTS assay to identify small molecule HDAC inhibitors - cell viability counter screen (AID 1259365); also: series mostly up to about 92 µM; nearly all actives have a fitted effect of over 50% in size
# Summary of the method: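 After overnight seeding at 1,500 cells per well, wild-type HCT-116 cultures took up compounds in DMSO for 2hr at 37 C. Viable cell content came from luminescence with CellTiter-Glo.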
# [17] = qHTS assay to identify small molecule agonists of the sonic hedgehog signaling (Shh) pathway - cell viability counter screen (AID 1259366); also: nearly all actives have a fitted effect of over 50% in size; also: potency is read from the fitted curve at half-maximal effect
# Summary of the method: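 Same-well cytotoxicity read. Gli1-Luc reporter 3T3 cells; compounds 24hr, 37C/5% CO2; CellTiter-Fluor fluorescence.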
# [18] = molecular target: Estrogen receptor beta (Homo sapiens) (UniProt Q92731); test: qHTS assay to identify small molecule antagonists of the estrogen receptor beta (ER-beta) signaling pathway (AID 1259378; active = well fitted inhibition curve with a large enough effect in the signal ratio in the repeat runs, not every such curve was filed as active; the % refers to the signal ratio)
# Summary of the method: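 Antagonist mode: compounds added to beta-lactamase reporter HEK293T ER-beta-UAS cells stimulated with E2 (1nM final), 16 hr at 37C. LiveBLAzer B/G FRET substrate, 2 hours room temperature, fluorescence read-out.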
Compound,Potency [1],Potency [2],Potency [3],Potency [4],Potency [5],Potency [6],Potency [7],Potency [8],Potency [9],Potency [10],Potency [11],Potency [12],Potency [13],Potency [14],Potency [15],Potency [16],Potency [17],Potency [18]
CC(C)(O)CCc1ccccc1,inactive,inactive,inactive,inactive,inactive,inactive,inactive,inactive,inactive,inactive,inactive,inactive,inactive,inactive,,,,
Cc1c[nH]c2ccccc12,inactive,inactive,,inactive,inactive,,,,inactive,inactive,inactive,,inactive,inactive,inactive,inactive,,
Nc1ccn([C@H]2CS[C@@H](CO)O2)c(=O)n1,inactive,inactive,,inactive,inactive,inactive,inactive,inactive,,inactive,,,inactive,inactive,inactive,inactive,inactive,inactive
O=C(O)CN1C(=O)c2cccc3cccc(c23)C1=O,inactive,inactive,,inactive,,inactive,inactive,,inactive,inactive,,,inactive,inactive,inactive,,inactive,
CC(O)Cn1cnc2c1c(=O)n(C)c(=O)n2C (centres undefined),inactive,inactive,,inactive,inactive,inactive,inactive,inactive,inactive,inactive,inactive,,,,inactive,inactive,inactive,
CC[C@H]1OC(=O)[C@H](C)[C@@H](O[C@H]2C[C@@](C)(OC)[C@@H](O)[C@H](C)O2)[C@H](C)[C@@H](O[C@@H]2O[C@H](C)C[C@H](N(C)C)[C@H]2O)[C@](C)(O)C[C@@H](C)/C(=N\OCOCCOC)[C@H](C)[C@@H](O)[C@]1(C)O,10.2 µM (active),inactive,,inactive,8.07 µM (active),inactive,12.8 µM (active),,,inactive,inactive,inactive,inactive,inactive,inactive,,5.09 µM (active),
CCN(CC)C(=O)N1CCN(C)CC1,inactive,inactive,,inactive,inactive,inactive,inactive,inactive,inactive,inactive,,,inactive,inactive,inactive,,,inactive
CC(C)(C(=O)c1cccnc1)c1cccnc1,inactive,inactive,,inactive,,inactive,,,,inactive,inactive,inactive,inactive,inactive,inactive,inactive,,
CC(=O)C(C)=O,inactive,inactive,,inactive,,,inactive,,inactive,inactive,inactive,,inactive,inactive,,inactive,,
O=[N+]([O-])c1ccc2ncccc2c1,inactive,inactive,,inactive,,inactive,inactive,inactive,inactive,inactive,inactive,inactive,inactive,inactive,,inactive,inactive,inactive
Cc1ccc2c(c1)CCCN2,inactive,inactive,,inactive,inactive,inactive,inactive,,,inactive,,,inactive,inactive,,inactive,inactive,
COc1ccc(C)cc1,inactive,inactive,,inactive,inactive,inactive,inactive,,inactive,inactive,,,inactive,inactive,,inactive,inactive,
CC1=CC[C@@]23C[C@@H]1C(C)(C)[C@@H]2CC[C@H]3C,inactive,inactive,,inactive,inactive,inactive,inactive,inactive,inactive,inactive,,,inactive,inactive,,,,
